# Screening data (PubChem BioAssay)
# DRD3 antagonist – blocks the human D3 dopamine receptor; P35462; D3R cells, DiscoveRx beta-arrestin luminescence, antagonist mode; stronger effect = lower value; 360,000 compounds, 2.5% hits; AID 652054; max response, negative = inhibition, %; in the data active = max response below about -50%; inconclusive = no clear call, values can overlap the other calls; note: % is set by controls: 0 for no effect and ±100 for the full control effect
#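 Cells plated overnight at 1500 cells/well, then exposed to library compounds with dopamine controls for 90 minutes at 37 degrees C. DiscoveRx reagent added for 30–60 minutes at room temperature; luminescence read, quantitative HTS format.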
# PI4K2A block – blocks human PI4K2A kinase activity | activity change, negative = inhibition, % at 76.9 µM | 420,000 compounds, 0.13% hits | purified PI4K2A, ADP-Glo luminescence, 1 h; stronger effect = lower value | Q9BTU6; in the data active = activity change below about -50%; inconclusive = mostly about -30% to -49%;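 note: -100% = wells without enzyme as full effect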
# Target sequence (Q9BTU6 whole entry, looked up): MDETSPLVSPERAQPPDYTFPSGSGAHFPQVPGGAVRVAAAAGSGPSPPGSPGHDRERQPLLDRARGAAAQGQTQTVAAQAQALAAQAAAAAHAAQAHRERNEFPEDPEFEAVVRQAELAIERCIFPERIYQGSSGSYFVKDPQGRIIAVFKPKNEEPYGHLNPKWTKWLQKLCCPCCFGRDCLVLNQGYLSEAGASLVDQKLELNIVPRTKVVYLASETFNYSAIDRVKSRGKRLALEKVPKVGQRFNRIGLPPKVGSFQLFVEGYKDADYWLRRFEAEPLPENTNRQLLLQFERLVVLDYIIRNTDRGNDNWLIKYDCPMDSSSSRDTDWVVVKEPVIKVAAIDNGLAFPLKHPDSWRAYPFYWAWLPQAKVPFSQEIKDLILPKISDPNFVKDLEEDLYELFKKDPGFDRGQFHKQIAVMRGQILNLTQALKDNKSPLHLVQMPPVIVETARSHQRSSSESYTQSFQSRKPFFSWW
#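 ADP-Glo luminescence measured ADP generated by PI4K2A enzyme (4 ug/mL before mixing) with 1.2 mM PI substrate (pre-mix) and 300 microM ATP (pre-mix). Tris pH7.5 buffer with MgCl2, Triton X-100; 1 h reaction at ambient temperature.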
# PI5P4Ka inh – blocks human PI5P4K alpha kinase activity; max response, %; P48426; 330,000 compounds, 1.2% hits; PI5P4Kalpha enzyme, ADP-Glo luminescence, 60 min; stronger effect = lower value; active = max response of -50% or lower; inconclusive = between -30% and -50%; inactive = -30% or higher; note: value at the top dose of about 77 µM; % is set by controls: 0 for no effect and ±100 for the full control effect
#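 qHTS, 1536-well: enzyme/substrate mix, compound by pin tool, 5 microM ATP final; RT 60 min; ADP-Glo reagents 1 (45 min) then 2 (30 min); luminescence.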
# LDHA inh – blocks human lactate dehydrogenase A. 480,000 compounds, 0.15% hits. activity change, % (values are at about 110 or 230 µM). purified LDHA, NADH/diaphorase-resazurin fluorescence; stronger effect = lower value; in the data active = activity change below about -30%; inconclusive = mostly about -25% to -30%;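 note: plate controls were DMSO wells for no effect and wells without enzyme for full effect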
#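 LDH5 2 nM; NADH 0.06 mM, pyruvate 0.2 mM; 200 mM Tris pH 7.4, EDTA, Tween-20; 5 min RT. Detection: diaphorase 0.133 mg/mL + resazurin 37 µM, fluorescence ex540/em590 at 0 and 20 min; normalized to enzyme-free and DMSO wells.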
# D3 ag – activates the human D3 dopamine receptor | P35462 | D3R DiscoveRx beta-arrestin cells, luminescence, 90 min | max activation, % | 410,000 compounds, 0.58% hits | AID 652048; in the data active = max activation above about 30%; note: 0% is about no effect
#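 Cells at 1500/well, incubated overnight, then treated with pinned compounds (dopamine as control) for 90 min at 37 degrees C. DiscoveRx reagent added for 30 - 60 minutes at room temperature; luminescence read.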
# Starred values were filed as active, the others as inactive; ? = inconclusive; . = no result given. In the library only some 3.3% were active in any assay of this set; here they are far more common.
SMILES,DRD3 antagonist,PI4K2A block,PI5P4Ka inh,LDHA inh,D3 ag
OCCCNC(=S)Nc1ccc(Cl)cc1,.,.,.,-1,.
O=C(Oc1cccccc1=O)c1ccccc1,-2,6,-6,1,3
CCOC(=O)c1ccc(NC(=O)CSc2nc3sc(C(=O)O)c(C)c3c(=O)[nH]2)cc1,9,1,-81*,-2,-7
CCCOC(=O)c1ccc(Oc2coc3cc(OCC)ccc3c2=O)cc1,.,.,.,0,.
COc1ccc(CCC2CCN(C(=O)Nc3ccccc3)CC2)cc1,.,.,.,5,.
Cc1cc(C(=O)COC(=O)c2cccs2)c(C)n1Cc1ccco1,.,.,.,-33*,.
O=C(NCCN1CCOCC1)c1ccc(Cl)cc1,-69*,4,-7,-13,-71
CC[C@@H](C(=O)[C@@H](C)[C@@H](O)[C@H](C)[C@@H]1O[C@@H]([C@@H](CC)C(=O)O)CC[C@@H]1C)[C@H]1O[C@]2(C=C[C@@H](O)[C@]3(CC[C@@](C)([C@H]4CC[C@](O)(CC)[C@H](C)O4)O3)O2)[C@H](C)C[C@@H]1C,373,-1,0,-3,249*
COc1ccc(N2CCN(CCCNC(=O)Cc3ccc(C(F)(F)F)cc3)CC2)cc1,.,-2,.,.,.
O=[N+]([O-])c1cnc(Nc2ccccc2)nc1Nc1ccccc1,-83*,-2,1,-3,4
COc1cc(OC)c(OC)cc1CCC(C)NCCC(c1ccccc1)c1ccccc1 (configuration not stated),-71*,-4,-9,10,0
CCOC(=O)c1ccc2nc(C(F)(F)F)[nH]c(=O)c2c1,-12,-7,-57*,-11,-4
CCc1nn(CC(=O)NCCCN2CCN(C)CC2)c(=O)c2cc3sccc3n12,-7,-4,0,-3,-12
O=C(O)c1ccc2c(c1)C(=O)N(CCCCCCCN1C(=O)c3ccc(C(=O)O)cc3C1=O)C2=O,-6,-1,-78*,-5,3
O=C(O)c1ccc(COc2ccccc2/C=C2/NC(=O)N(c3cccc(Cl)c3)C2=O)cc1,-2,2,-50*,-17,2
COc1ccc(N2C3=C(CC4=C2CCCC4=O)C(=O)CCC3)cc1,-17,-56*,?,26,4
C=C1[C@@H](O)[C@@H]2O[C@]3(CC[C@H](/C=C/[C@@H](C)[C@@H]4CC(C)=CC5(O[C@H](C[C@@](C)(O)C(=O)OC)CC[C@H]5O)O4)O3)CC[C@H]2O[C@@H]1[C@@H](O)C[C@H](C)[C@H]1OC2(CCCCO2)CC[C@H]1C (some centres not stated),-17,-2,10,-2,-4
O=c1[nH][nH]c2c(N=Cc3ccccc3O)ccc(F)c12,24,-27,-103*,39,-3
O=C(c1cccc([N+](=O)[O-])c1)N1CCc2ccccc21,1,1,-4,-7,2
CCOc1cc(CN2CCN(c3ccc(C(C)=O)cc3)CC2)ccc1OC,-24,14,.,-21,-9
CC1CCCCN1CCCNC(=O)c1nn(C)c2c1CSc1ccccc1-2 (configuration not stated),?,-4,1,-5,-25
CCCCCCc1cnc(-c2ccc(OC(F)(F)F)cc2)nc1,.,.,.,0,.
COc1ccc(OC)c(-n2cnc3cc(C(=O)NCCC(C)C)ccc3c2=O)c1,.,.,.,8,.
Cc1ccccc1NC(=O)CN1C(=O)N/C(=C\c2ccccc2OCc2ccc(C(=O)O)cc2)C1=O,0,-51*,?,-8,-2
CC(=O)Nc1c2c3c(cccc3n(C)c1=O)C(=O)c1ccccc1-2,-51*,10,-3,1,-15
SMILES,DRD3 antagonist,PI4K2A block,PI5P4Ka inh,LDHA inh,D3 ag
O=C(NC1CCN(S(=O)(=O)c2ccccc2Cl)CC1)C1CCCCC1,.,.,.,3,.
O=C(NC(=S)NNC(=O)c1ccccc1O)c1cccc([N+](=O)[O-])c1,8,3,-4,6,43*
CCc1ccc(N2CC(C(=O)Nc3nc4ccc(S(C)(=O)=O)cc4s3)CC2=O)cc1 (configuration not stated),1,2,-8,-3,-3
N#Cc1c(NC(=O)Cn2cnc3ccccc3c2=O)oc(-c2ccccc2)c1-c1ccccc1,-61*,3,-1,-1,5
O=C(NCCc1ccccc1F)c1cc2ccccc2[nH]1,.,.,.,-3,.
CCc1ccc(NC(=O)c2ccccc2SC)cc1,-13,-1,2,-15,30*
Cc1cc(C(=O)Cn2cnc3c2c(=O)n(C)c(=O)n3C)c(C)n1Cc1ccccc1,.,.,.,6,.
CN(CCOc1ccc(Cl)c(Cl)c1)Cc1ccccc1,-93*,7,-7,-12,-24
Fc1ccc(Oc2ncnc3c2oc2ccccc23)c(Cl)c1,.,.,.,-5,.
Nc1nc(NCc2ccco2)nc(N2CCCC2)c1[N+](=O)[O-],3,0,4,0,-2
Cc1cnc(CN(C)C(=O)c2ccc3oc(Cc4ccccc4)nc3c2)[nH]1,-14,-3,3,-7,-6
O=C1C=CC(=Nc2ccc3c(c2)C(=O)c2ccccc2-3)O1,-15,0,-58*,-5,-4
CC(=O)c1sc(N/N=C\c2c(O)ccc3ccccc23)nc1C,-54*,-2,-53*,5,-10
Cc1ccc(C)c(-c2csc(Nc3ccc(S(N)(=O)=O)cc3)n2)c1,.,.,.,-2,.
O=C(c1ccco1)N1CCN(C2CCCC2)CC1,-74*,-2,1,-13,-4
Cc1ccc(N(C(=O)C23CC4CC(CC(C4)C2)C3)C2C=CS(=O)(=O)C2)cc1Cl (configuration not stated),.,.,.,2,.
CC(C)C[C@@H]1COc2cc(Br)ccc2S(=O)(=O)N1Cc1cn(Cc2ccc(Br)cc2)nn1,.,3,.,.,.
O=[N+]([O-])c1ccc(-[n+]2ccc3ccccc3c2)c([N+](=O)[O-])c1,-106*,2,?,17,-46
CCCn1cc(SCC(=O)Nc2cc(C)on2)c2ccccc21,-20,5,-3,0,-22
COc1cc(N=c2ssnc2Cl)cc(OC)c1OC,-1,7,-69*,-2,-3
COc1ccc(OC)c(-c2cc(C(=O)N(C)C)no2)c1,.,.,.,11,.
CCOC(=O)C1(CCc2ccccc2)CCN(Cc2ccc(O)cc2)CC1,-57*,2,0,-7,-23
CCCCNCCCOc1cc(Cl)ccc1Cl,?,7,-6,-10,-17
CC1CCCCC1NC(=O)CN1C(=O)c2ccccc2S1(=O)=O (configuration not stated),-3,-1,0,-2,-2
CC(Oc1ccc(Cl)cc1Cl)C(=O)NC1CCSC1=O (configuration not stated),-75*,6,.,9,-6
Cc1ccccc1C(c1ncccc1C)N(C)C(=O)C1CCN(CCOc2ccc(Cl)cc2Cl)CC1 (configuration not stated),-21,-7,35,1,20
C=CCNc1oc(/C=C/c2cccs2)nc1C#N,.,.,.,9,.
COCCn1c(SCCN2CCCCC2)nc2ccccc2c1=O,-65*,3,0,?,-6
